{"source": "PubChem BioAssay (NCATS)", "note": "Inconclusive results are not listed. The source made the active and inactive calls. Calls come from the whole dose curve; as a rule, active = well fitted inhibition curve with a large enough effect; inconclusive = small, poorly fitted or top-dose-only effect, or effect the other way; inactive = flat fitted curve, though single readings scatter. Potency is the fitted concentration of half-maximal effect.", "data": [{"assay": "qHTS for Inhibitors of Plasmodium falciparum (GB4) proliferation (AID 504315); note: nearly all actives have a fitted effect of over 50% in size;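 for activity change, negative = inhibition: 0% = DMSO vehicle and -100% = 0.29 µM artemisinin control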", "conditions": "P. falciparum GB4 in erythrocytes, SYBR Green DNA, 72 h; series mostly up to 6.7 µM; activity change, negative = inhibition: at the top concentration", "excerpt": "Plasmodium falciparum is a virulent malarial parasite that kills 1-2 million people worldwide each year. Malaria not only inflicts tremendous suffering and morbidity on the human population, but has dramatically influenced the course of civilization with profound sociological and economic implications (Shah, S. 2010). Transmitted by mosquitoes, the sporozoite form of the parasite enters the blood stream to infect hepatocytes, where they become merozoites that infect red blood cells (erythrocytes). Within erythrocytes, merozoites begin a […] cycle of growth and division, after which the parasite is released to infect new red blood cells. Gametocytes, which form within erythrocytes as well, circulate in the bloodstream and are ingested by the mosquito, thereby completing the life cycle (see CDC website). To profile malarial lines for differential chemical responses and to identify inhibitors of malarial growth, an assay that measures P. falciparum growth and replication within erythrocytes was employed. This assay uses a DNA binding fluorescent dye (SYBR Green) to detect parasite DNA following cell lysis. Because mature erythrocytes lack DNA, only Plasmodium-derived DNA is detected. The P. falciparum line cp250, derived from a malarial isolate from Cambodia, (Mu, J., et al. 2010) was added to the panel of lines, Dd2, HB3, 7G8 and GB4 in this study. Laboratory of Assay Development and Screening Technology [ADST] and NIH Chemical Genomics Center [NCGC] Boston University, Chemistry Department, Center for Chemical Methodology and Library Development [CMLD-BU] NIH National Institute of Allergy and Infectious Diseases [NIAID]\nADST Assay Protocol Summary: The 1536-well SYBR Green viability assay was based on the method of Bennett et al (2004) and described previously in 1536-well format (Yuan J., et al. 2009). For screening 3 ul culture medium was dispensed into 1536 well black clear bottom plates (Aurora Biotechnologies) using a Multidrop Combi (Thermo Fisher Scientific Inc.), 23 nL compounds in DMSO were added by a pin transfer (Cleveland, P.H. and Koutz, P.J, 2005) using a pin tool-based delivery system (Kalypsys), and 5 ul of erythrocytes infected with P. falciparum one of five lines (cp250, Dd2, HB3, 7G8 or GB4, 0.3% parasitemia, 2.5% hematocrit final concentration) were added. The plates were incubated at 37C in a humidified incubator in 5% CO2 for 72 h, and 2 ul lysis buffer (20 mM Tris HCl, 10 mM EDTA, 0.16% saponin, 1.6% triton X, 10X SYBR Green I (supplied as 10,000X final concentration by Invitrogen) was added to each well. The plates were mixed for 25 sec with gentle shaking and incubated overnight at room temperature in the dark. The following morning, fluorescence intensity at 485(14) nm excitation and 535(25) nm emission wavelengths was measured on an EnVision (Perkin Elmer) plate reader. Plate reads were normalized relative to the control inhibitor (0.29 uM artemisinin) and vehicle (DMSO) wells present on each plate and then corrected by an algorithm using vehicle-only control plates at the beginning and end of the compound plate stack. References Shah, S. (2010). The Fever: how malaria has ruled humankind for 500,000 years. New York, Sarah Crichton Books. CDC web site, http://www.cdc.gov/malaria/about/biology/index.html Mu, J., Myers, R.A., Jiang, H., Liu, S., Ricklefs, S., Waisberg, M., Chotivanich, K., Wilairatana, P., Krudsood, S., White, N.J., et Plasmodium falciparum genome-wide scans for positive selection, recombination hot spots and resistance to antimalarial drugs Nature Genetics 2010, 42, pp 268-271 Bennett TN, Paguio, M., Gligorijevic, B., Seudieu, C., Kosar, A. D., Davidson, E., and Roepe, P. D. Novel, rapid, and inexpensive cell-based quantification of antimalarial drug efficacy Antimicrobial Agents Chemother. 2004, 48(5): pp 1807-10 Yuan J, Johnson RL, Huang RL, Wichterman J, Jiang HY, Hayton K, Fidock DA, Wellems TE, Inglese J, Austin CP, Su XZ. […]", "values": [{"compound": "COC(=O)c1ccc(CN2C(=O)[C@]3(OCCC=C[C@@H]3C)c3cc(OC)ccc32)cc1", "activity change, negative = inhibition": "-3.05% (inactive)"}, {"compound": "COC(=O)CC=C[C@@H](C)[C@@H](C=NO[C@H](C)CN1CCCc2nc(C)c(C)cc21)N[S+](=O)([O-])c1ccc(C)cc1", "activity change, negative = inhibition": "-11.9% (inactive)"}, {"compound": "COC(=O)C[C@H]1c2ccccc2C2=C(C[C@@H](C)[C@H]3C(=O)NC(=O)[C@@H]23)N1C(=O)OC", "Potency": "inactive"}, {"compound": "COc1ccc2c(c1)C(NC(=O)C(F)(F)F)CC21CCCCC1", "note": "(stereo not given)", "activity change, negative = inhibition": "1.84% (inactive)"}, {"compound": "C=C(C)C(=O)C=Cc1ccc(Br)cc1", "activity change, negative = inhibition": "10.2% (inactive)"}, {"compound": "CC#CCC1(C(=O)OC)C(=O)NC[C@H]1c1ccccc1", "note": "(stereo not given in full)", "activity change, negative = inhibition": "-5.56% (inactive)"}, {"compound": "COc1ccc(-c2nc(-c3ccccc3)oc2Nc2ccccc2C)cc1", "Potency": "inactive"}, {"compound": "O=C1CCCC=C1[C@@H](O)CCOC(c1ccccc1)(c1ccccc1)c1ccccc1", "Potency": "1.51 µM (active)"}, {"compound": "Cc1c(O)c(=O)c2ccccc2n1C", "activity change, negative = inhibition": "5.36% (inactive)"}, {"compound": "Cc1cc2c(c(=O)o1)[C@H]1O[C@](c3ccsc3)(Cc3cc(C#N)ccc31)O2", "activity change, negative = inhibition": "-2.44% (inactive)"}, {"compound": "O=C(NN=C1C[C@@H](O)[C@H](O)[C@H]2[C@@H]3C(=O)N(c4cccc(Oc5ccccc5)c4)C(=O)[C@@H]3CC[C@H]12)OCc1ccccc1", "activity change, negative = inhibition": "16.9% (inactive)"}, {"compound": "COC(=O)CCCC1=CC2=C(c3ccccc3)C(=O)C(C)(OC(=O)C3CCCC3)C(=O)C2=CN1Cc1ccco1", "note": "(stereo not given)", "activity change, negative = inhibition": "-0.57% (inactive)"}, {"compound": "CC1(OC(=O)C2CCCC2)C(=O)C=C2C=C(c3ccsc3)N(CC3CC3)C=C2C1=O", "note": "(stereo not given)", "Potency": "inactive"}, {"compound": "Cc1ccc(O[C@@H]2[C@H](O)CO[C@H]2C=CC#Cc2ccc(C(C)(C)C)cc2)cc1", "activity change, negative = inhibition": "3.88% (inactive)"}, {"compound": "CC(=O)OC[C@H]1O[C@@H](ON=C(C)CCN2CCCCc3nc(C)c(C)cc32)[C@H](OC(C)=O)[C@@H](OC(C)=O)[C@H]1OC(C)=O", "activity change, negative = inhibition": "-2.24% (inactive)"}, {"compound": "CCOC(=O)CN1C(=O)NC(c2ccc(Br)cc2)C(C(=O)OC)=C1C", "note": "(stereo not given)", "activity change, negative = inhibition": "12.5% (inactive)"}, {"compound": "COC(=O)N1C2CC3(C)CC(=O)CC1(C)C3c1ccccc12", "note": "(stereo not given)", "Potency": "inactive"}, {"compound": "COC(=O)N[C@H](C(C(=O)OC)=C(C)NCc1ccccc1)c1cccc(C)c1", "activity change, negative = inhibition": "8.01% (inactive)"}, {"compound": "C=C(C)CO[C@H]1C=C[C@@H](c2ccccc2)O[C@H]1CO", "activity change, negative = inhibition": "9.68% (inactive)"}, {"compound": "CCOC(=O)NN=Cc1ccccc1-c1cc(OC)ccc1OC", "activity change, negative = inhibition": "5.17% (inactive)"}, {"compound": "COC(=O)CC=C1c2ccc3c(c2[C@@H](OC)[C@@H]1C)OCO3", "Potency": "inactive"}, {"compound": "CCOC(=O)[C@@]1([C@@H](NC(=O)OC)c2cccc(C)c2)CCCC1=O", "activity change, negative = inhibition": "3.41% (inactive)"}, {"compound": "CC(=O)C1=C(C)N(Cc2ccccc2)C(=O)NC1c1cccc(C(F)(F)F)c1", "note": "(stereo not given)", "Potency": "inactive"}, {"compound": "COc1cccc([C@H]2Oc3ccc(OC)cc3C(=NOC[C@@H](O)COCc3ccco3)[C@H]2O)c1", "activity change, negative = inhibition": "1% (inactive)"}, {"compound": "CCCCC1=CC2=C(c3ccco3)C(=O)C(C)(OC(=O)c3ccc(OC)cc3)C(=O)C2=CN1CCCN(CC)CC", "note": "(stereo not given)", "Potency": "inactive"}, {"compound": "CCC(=O)C[C@@H](NC(=O)OC)c1ccccc1", "activity change, negative = inhibition": "12.9% (inactive)"}, {"compound": "COC(=O)C[C@H]1c2ccccc2C2=C(C[C@@H](C)[C@H]3C(=O)N(c4ccccc4)C(=O)[C@@H]23)N1C(=O)OC", "Potency": "inactive"}, {"compound": "COc1cccc([C@H]2Oc3ccc(OC)cc3C(=NO[C@H](C)CN3CCCc4nc(C)c(C)cc43)[C@H]2O)c1", "activity change, negative = inhibition": "-13.8% (inactive)"}, {"compound": "COC(=O)NC(c1ccc2c(c1)OCO2)C(C(=O)OC)C(=O)OC", "note": "(stereo not given)", "activity change, negative = inhibition": "0.787% (inactive)"}, {"compound": "CCOC(=O)OC[C@H]1O[C@H](c2cc(C)cc(C)c2)C=C[C@H]1OC(=O)OCC", "activity change, negative = inhibition": "-16% (inactive)"}, {"compound": "CCCCC1=CC2=C(c3ccco3)C(=O)C(C)(OC(=O)c3ccc(OC)cc3)C(=O)C2=CN1Cc1ccccc1", "note": "(stereo not given)", "Potency": "inactive"}, {"compound": "COc1ccc(OC)c(-c2ccccc2C=NNS(=O)(=O)c2ccc(C)cc2)c1", "activity change, negative = inhibition": "8.69% (inactive)"}, {"compound": "CCCCC[C@]12Cc3cc(OC)c(OC)cc3[C@H](O1)c1c(cc(C)n(-c3ccccc3)c1=O)O2", "activity change, negative = inhibition": "-1.59% (inactive)"}, {"compound": "C[C@@H]1CC[C@H]2C(=O)O[C@H](COc3ccc(C(C)(C)C)cc3)CN2[C@@H]1c1ccc(Br)cc1", "activity change, negative = inhibition": "8.61% (inactive)"}, {"compound": "COC(=O)C1=C(C(=O)OC)[C@@H]2N(Cc3ccccc3)c3ccccc3[C@@]23C[C@@H](C(=O)OC)N(C(=O)c2cc(C)oc2C)C3=N1", "Potency": "inactive"}, {"compound": "COC(=O)C1=C(C(=O)OC)[C@@H]2N(C)c3ccccc3[C@@]23C[C@@H](C(=O)OC)N(C(=O)c2cc(C)oc2C)C3=N1", "Potency": "inactive"}, {"compound": "COC(=O)CC=C1c2ccccc2[C@@H](NC(=O)OC)[C@@H]1C", "activity change, negative = inhibition": "8.38% (inactive)"}, {"compound": "C=CCN(C)C1=NC(c2ccccc2)C(C(=O)OC)=C(C)N1CCOC", "note": "(stereo not given)", "activity change, negative = inhibition": "-3.27% (inactive)"}, {"compound": "COC(=O)C(c1ccc(OC)c(OC)c1)C1c2ccccc2C=C(C)N1C(=O)OC", "note": "(stereo not given)", "activity change, negative = inhibition": "3.17% (inactive)"}, {"compound": "CO[C@H](C1CCCCC1)[C@H](C)C=CCC(=O)OCCCc1ccccc1", "activity change, negative = inhibition": "13.7% (inactive)"}]}]}
